Records with an inconclusive call do not appear. The source made the active and inactive calls. Unless noted, the call rests on the fitted dose curve.
What was measured:
[1] = qHTS assay to identify small molecule antagonists of the estrogen receptor beta (ER-beta) signaling pathway - cell viability counter screen (AID 1259382; active means well fitted curve in the direction sought with a large enough effect in the repeat runs; an effect the other way counts as inactive or inconclusive;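 further: HEK293T cells carrying ER-beta-UAS-bla reporter stimulated with estradiol; nearly all actives have a fitted effect of over 55% in size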); conditions: ER-beta-UAS-bla HEK293T viability, CellTiter-Glo luminescence, 16 h; series mostly up to 92.4 µM
How it was run: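 HEK293T ER-beta-UAS-bla, 2% charcoal-stripped FBS; compounds + 1nM E2 16 hr 37C; CellTiter-Glo luminescence, 30 min RT.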

[2] = biological target: Estrogen receptor (Homo sapiens) (UniProt P03372); experiment: qHTS assay to identify small molecule agonists of the estrogen receptor alpha (ER-alpha) signaling pathway in the presence of an antagonist (AID 1259383); conditions: VM7Luc4E2 cells, ERE-luciferase, +ICI-182,780, 22 h; series mostly up to 92.4 µM; further: top concentration of the series differs between compounds; nearly all actives have a fitted effect of over 15% in size
Sequence of Estrogen receptor (Homo sapiens) (P03372 whole entry, looked up): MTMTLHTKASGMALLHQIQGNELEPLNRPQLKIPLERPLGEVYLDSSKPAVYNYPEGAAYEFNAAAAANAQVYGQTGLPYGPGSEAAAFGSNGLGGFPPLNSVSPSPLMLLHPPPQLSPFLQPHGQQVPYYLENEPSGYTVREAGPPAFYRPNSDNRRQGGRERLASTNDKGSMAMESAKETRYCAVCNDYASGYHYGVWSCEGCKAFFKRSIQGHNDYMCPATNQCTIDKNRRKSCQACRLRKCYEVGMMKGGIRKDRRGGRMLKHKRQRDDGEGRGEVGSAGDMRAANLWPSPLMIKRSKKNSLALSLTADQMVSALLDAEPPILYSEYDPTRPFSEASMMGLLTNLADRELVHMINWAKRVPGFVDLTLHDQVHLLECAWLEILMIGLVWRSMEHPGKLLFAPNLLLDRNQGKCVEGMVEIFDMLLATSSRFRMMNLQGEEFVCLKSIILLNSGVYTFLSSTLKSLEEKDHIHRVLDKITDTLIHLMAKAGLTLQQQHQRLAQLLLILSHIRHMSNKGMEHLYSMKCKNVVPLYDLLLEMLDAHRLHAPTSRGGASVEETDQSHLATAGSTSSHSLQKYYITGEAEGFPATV
How it was run: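 ER-alpha agonism measured under antagonist challenge: 10.0nM ICI-182,780 (final) plus compound, 15 concentrations, 22hr, VM7Luc4E2 ERE-luciferase cells. Read by luminescence.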

[3] = biological target: Thyrotropin receptor (Homo sapiens) (UniProt P16473); experiment: qHTS assay to identify small molecule antagonists of the thyroid stimulating hormone receptor (TSHR) signaling pathway (AID 1259385); conditions: TSHR-HEK293 cAMP HTRF, TSH-stimulated antagonist mode; series mostly up to 92.4 µM; further: nearly all actives have a fitted effect of over 20% in size
Sequence of Thyrotropin receptor (Homo sapiens) (P16473 whole entry, looked up): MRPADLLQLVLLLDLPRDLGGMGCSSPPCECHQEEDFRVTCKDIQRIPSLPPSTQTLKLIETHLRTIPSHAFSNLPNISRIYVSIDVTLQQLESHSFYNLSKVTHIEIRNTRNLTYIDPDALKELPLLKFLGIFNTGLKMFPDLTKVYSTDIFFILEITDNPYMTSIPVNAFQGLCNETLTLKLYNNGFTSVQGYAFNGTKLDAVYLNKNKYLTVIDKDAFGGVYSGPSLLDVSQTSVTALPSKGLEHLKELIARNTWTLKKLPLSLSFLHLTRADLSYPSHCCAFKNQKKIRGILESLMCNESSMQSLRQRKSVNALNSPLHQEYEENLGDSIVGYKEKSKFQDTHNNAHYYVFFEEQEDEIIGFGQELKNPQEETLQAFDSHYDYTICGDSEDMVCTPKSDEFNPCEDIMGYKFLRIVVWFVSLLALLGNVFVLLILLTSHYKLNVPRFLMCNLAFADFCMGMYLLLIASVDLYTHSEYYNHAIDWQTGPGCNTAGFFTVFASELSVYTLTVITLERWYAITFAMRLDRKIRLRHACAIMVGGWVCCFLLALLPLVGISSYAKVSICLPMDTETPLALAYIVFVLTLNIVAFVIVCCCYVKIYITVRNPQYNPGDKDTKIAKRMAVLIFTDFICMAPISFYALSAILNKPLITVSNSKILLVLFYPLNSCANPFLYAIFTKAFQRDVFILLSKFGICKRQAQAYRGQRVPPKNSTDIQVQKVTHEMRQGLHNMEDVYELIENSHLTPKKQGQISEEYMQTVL
How it was run: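 Antagonist mode: compound-treated TSHR-expressing HEK293 cells were stimulated with 1.5 ng/mL TSH (final) in presence of Ro20-1724 for 30 min at RT. HTRF cAMP detection after 1 h; each compound tested at 15 concentrations, triplicate.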

[4] = qHTS assay to identify small molecule agonists of the estrogen receptor alpha (ER-alpha) signaling pathway in the presence of an antagonist - cell viability counter screen (AID 1259386; active means well fitted curve in the direction sought with a large enough effect in the repeat runs; an effect the other way counts as inactive or inconclusive;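 further: cells exposed to compounds for 22 h at 37 °C before the viability read; nearly all actives have a fitted effect of over 30% in size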); conditions: VM7Luc4E2 viability, CellTiter-Fluor fluorescence, 22 h; series mostly up to 92.4 µM
How it was run: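 Steps: 5-day stripped-FBS culture; seed and incubate 24hr; add ICI-182,780 (10.0nM final); pin 15-point compound titration; incubate 22hr at 37C; add CellTiter-Fluor at 21hr; read fluorescence.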

[5] = biological target: Progesterone receptor (Homo sapiens) (UniProt P06401); experiment: qHTS assay to identify small molecule agonists of the progesterone receptor (PR) signaling pathway (AID 1346784); conditions: PR-UAS-bla HEK293T, beta-lactamase FRET ratio, 16 h; series mostly up to 92.4 µM; further: nearly all actives have a fitted effect of over 30% in size
Sequence of Progesterone receptor (Homo sapiens) (P06401 whole entry, looked up): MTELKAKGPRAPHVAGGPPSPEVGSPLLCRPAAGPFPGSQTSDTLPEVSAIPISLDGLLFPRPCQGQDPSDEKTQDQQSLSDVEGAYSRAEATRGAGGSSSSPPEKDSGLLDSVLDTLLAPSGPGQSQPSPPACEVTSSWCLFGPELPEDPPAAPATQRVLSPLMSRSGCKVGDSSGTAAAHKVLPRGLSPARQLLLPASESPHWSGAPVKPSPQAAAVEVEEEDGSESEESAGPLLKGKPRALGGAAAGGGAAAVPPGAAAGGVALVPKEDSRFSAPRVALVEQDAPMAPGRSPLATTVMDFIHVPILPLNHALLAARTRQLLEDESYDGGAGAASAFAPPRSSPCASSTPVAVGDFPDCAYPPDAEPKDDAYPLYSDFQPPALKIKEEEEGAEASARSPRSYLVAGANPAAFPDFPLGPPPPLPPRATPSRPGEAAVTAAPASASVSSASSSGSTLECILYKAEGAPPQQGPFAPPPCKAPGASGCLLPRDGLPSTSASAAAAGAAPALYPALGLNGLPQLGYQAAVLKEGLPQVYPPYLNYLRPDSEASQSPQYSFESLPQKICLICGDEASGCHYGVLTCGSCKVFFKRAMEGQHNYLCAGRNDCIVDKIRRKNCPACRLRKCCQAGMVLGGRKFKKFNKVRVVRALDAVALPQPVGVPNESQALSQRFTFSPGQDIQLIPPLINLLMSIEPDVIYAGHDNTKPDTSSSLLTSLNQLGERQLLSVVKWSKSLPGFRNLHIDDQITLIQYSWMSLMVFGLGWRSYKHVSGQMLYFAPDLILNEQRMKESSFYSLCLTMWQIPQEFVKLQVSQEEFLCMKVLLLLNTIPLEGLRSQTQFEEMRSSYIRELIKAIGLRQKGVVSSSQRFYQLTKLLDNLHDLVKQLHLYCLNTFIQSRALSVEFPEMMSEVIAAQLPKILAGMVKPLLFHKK
How it was run: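 HEK 293T PR-UAS-bla reporter cells, 2% charcoal-stripped FBS; 6 hr settle at 37C/5% CO2, compound (DMSO) 16 hr, LiveBLAzer B/G FRET substrate 2 hr RT, fluorescence intensity read.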

[6] = biological target: Progesterone receptor (Homo sapiens) (UniProt P06401); experiment: qHTS assay to identify small molecule antagonists of the progesterone receptor (PR) signaling pathway (AID 1346795; active means well fitted inhibition curve with a large enough effect in the signal ratio in the repeat runs, not every such curve was filed as active; the % refers to the signal ratio); conditions: PR-UAS-bla HEK293T, beta-lactamase FRET ratio, 16 h; series mostly up to 92.4 µM
How it was run: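 Beta-lactamase reporter, HEK293T PR-UAS-bla line; 2% charcoal-stripped FBS; 6 hr pre-incubation, 37C/5% CO2. Compound + R5020 1 nM final, 16 hr. LiveBLAzer B/G FRET substrate, 2 hr RT; fluorescence intensity read.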

[7] = qHTS assay to identify small molecule antagonists of the progesterone receptor (PR) signaling pathway - cell viability counter screen (AID 1346798; active means well fitted curve in the direction sought with a large enough effect in the repeat runs; an effect the other way counts as inactive or inconclusive; further: nearly all actives have a fitted effect of over 50% in size); conditions: PR-UAS-bla HEK293T viability, CellTiter-Glo luminescence, 16 h; series mostly up to 92.4 µM
How it was run: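 Luminescence readout (CellTiter-Glo, 30 min, RT) of viability in PR-UAS-bla HEK293T cells exposed to compound and R5020 agonist for 16 hr at 37C, 5% CO2; run in the same wells as the beta-lactamase reporter read.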

[8] = qHTS assay to identify small molecule agonists of the progesterone receptor (PR) signaling pathway - cell viability counter screen (AID 1346799); conditions: PR-UAS-bla HEK293T viability, CellTiter-Glo luminescence, 16 h; series mostly up to 92.4 µM; further: nearly all actives have a fitted effect of over 45% in size
How it was run: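 HEK293T PR-UAS-bla, 3,000 cells/well, 2% charcoal-stripped FBS; 6 h settle, compound 16 h at 37C/5% CO2; LiveBLAzer 2 h RT, then CellTiter-Glo 30 min RT, luminescence read.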

[9] = qHTS assay to identify small molecule agonists or antagonists of the thyroid stimulating hormone receptor (TSHR) signaling pathway - wild type cell line counter screen (AID 1259384); conditions: HEK293 wild type, cAMP HTRF counter-screen, stronger effect = higher value; series mostly up to 92.4 µM
How it was run: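 Counter screen in untransfected Hek293: compounds (15-point titration, triplicate) plus phosphodiesterase inhibitor Ro20-1724 added after 18 h plating; 30 min RT. Intracellular cAMP via competitive d2/cryptate immunoassay, 1 h incubation.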
On the % scale 0 is the no-effect control and ±100 the full control effect.

O=C(COCCOCCOCC(=O)Nc1c(I)cc(I)c(C(=O)O)c1I)Nc1c(I)cc(I)c(C(=O)O)c1I
inactive: outcome [1] | outcome [2] | outcome [3] | Potency [4] | Potency [5] | Potency [6] | Potency [7] | Potency [8]

FC(F)(F)/C(=N\OCC1OCCO1)c1ccc(Cl)cc1
inactive: outcome [1] | outcome [2] | outcome [9] | outcome [3] | Potency [4] | Potency [6] | Potency [7] | Potency [8]

CCCCOC(=O)[C@@H](C)Oc1ccc(Oc2ccc(C(F)(F)F)cn2)cc1
inactive: outcome [1] | outcome [2] | outcome [9] | Potency [4] | Potency [5] | Potency [6] | Potency [7] | Potency [8]

CC(=O)N(CC(O)CO)c1c(I)c(C(=O)NCC(O)CO)c(I)c(C(=O)NCC(O)CO)c1I (stereo not drawn)
inactive: outcome [1] | outcome [2] | Potency [4] | Potency [5] | Potency [6] | Potency [7] | Potency [8]

CC(C)(CO)[C@@H](O)C(=O)NCCCO
inactive: outcome [1] | outcome [2] | outcome [9] | Potency [4] | Potency [5] | Potency [6] | Potency [7]

C=CCOC(=O)c1ccc(C(=O)OCC=C)c(C(=O)OCC=C)c1
inactive: outcome [1] | outcome [2] | Potency [4] | Potency [8]

CC(=O)OCC(=O)[C@@]1(O)[C@H](OC(C)=O)C[C@H]2[C@@H]3CCC4=CC(=O)C=C[C@]4(C)[C@@]3(F)[C@@H](O)C[C@@]21C
inactive: outcome [1] | outcome [2] | Potency [4] | Potency [5] | Potency [7] | Potency [8]

CCCC(C)CC (stereo not drawn)
inactive: outcome [1] | outcome [9] | outcome [3] | Potency [4] | Potency [5] | Potency [6] | Potency [7] | Potency [8]

Nc1ccc(/C=C/c2ccc(N)cc2S(=O)(=O)O)c(S(=O)(=O)O)c1
inactive: activity change, negative = cytotoxicity [1] 6.78% [at 0.349 µM] | activation [2] 0.0248% [at 0.349 µM] | activity change, negative = cytotoxicity [4] 0.0708% [at 0.349 µM] | activation [5] 0.0887% [at 0.349 µM] | activity change, negative = inhibition [6] 3.92% [at 0.348 µM] | activity change, negative = cytotoxicity [7] 0.087% [at 0.348 µM] | activity change, negative = cytotoxicity [8] -4.84% [at 0.349 µM]

C=C(C)C(=O)OC
inactive: outcome [1] | outcome [9] | outcome [3] | Potency [4] | Potency [5] | Potency [6] | Potency [7] | Potency [8]

O=P(O)(O)OCC(O)CO (stereo not drawn)
inactive: outcome [1] | outcome [2] | Potency [4] | Potency [6] | Potency [7] | Potency [8]

CCC(CO)CO
inactive: outcome [1] | outcome [2] | Potency [4] | Potency [5] | Potency [6] | Potency [8]
